Assay outcomes (PubChem)
This is one part of a sample in which hits are shown more often than they occur.
ST2 IL33 inh – inhibitors of human ST2 (IL1RL1) binding to IL-33; AID 1259354; AlphaLISA ST2-Fc/biotin-IL-33 interaction, 1 h; 78,000 compounds, 2.3% hits; Q01638; inhibition, % for hits at 17 µM; in the data active means inhibition above about 30%
Of the large screens only hits and unclear results are named; the others gave an inactive call; ! = not active in a repeat.

O=C1NCCN(C(=O)c2ccc(Cl)cc2)C1Cc1ccccc1 (stereo not drawn)	none
Cc1[nH]c2c(C(=O)N3CCC4(CC3)C(=O)NCCN4C)cccc2c1C	none
Cc1noc(CSCc2nc(CC(C)C)nn2-c2ccccn2)n1	none
Cc1ncccc1OC1(C(=O)N2C[C@H]3CC=CC[C@H]3C2)CCNCC1	none
CC1=C(C(=O)Nc2ccccc2C)C(c2ccncc2)n2nc(SCc3ccccc3)nc2N1 (stereo not drawn)	ST2 IL33 inh 33.0%
CCCCCCCCCCCc1cc(=O)c2ccccc2n1C	none
COc1ccc(CN2CCNC(=O)C2CC(=O)N(C)Cc2cnn(C)c2)c(C)c1C (stereo not drawn)	none
Cc1cc2c(c(=O)[nH]1)C(=O)O/C2=C\c1cccs1	none
Cc1ccc(C2Nc3c(ccc(C(=O)O)c3C)C3C=CCC32)cc1 (stereo not drawn)	none
Cc1ccc(C2=CSC3=NCCN23)cc1C	none
CN(C)C(=O)c1ccc2c(c1)N(CC(=O)N1CCc3ccccc31)C(=O)C1CCCCN21 (stereo not drawn)	none
CCOC(=O)c1ccc(Nc2ncnc3c2cnn3-c2ccc(C)cc2C)cc1	none
CC(C)(C)NC(=O)CN1C(=O)S/C(=C\c2ccccc2)C1=O	none
O=c1[nH]nc(CCc2ccccc2O)n1Cc1ccco1	none
CC(C)N(C(=O)Cn1c(COc2ccccc2)nc2ccccc21)c1ccccc1	none
CC1(C)CC(C(=O)NCc2ccc3[nH]c4c(c3c2)CCCC4)CCO1 (stereo not drawn)	none
O=C(c1ccc([N+](=O)[O-])cc1)N1CCSC1c1cccc(Cl)c1 (stereo not drawn)	none
N=C1S/C(=C/c2ccc(-c3ccccc3[N+](=O)[O-])o2)C(=O)N1c1nonc1N	none
Cc1nnsc1CNc1nc(-c2cccnc2)nc2c1cnn2C	none
O=C(CC[C@@H]1CNC(=O)[C@@H]2C[C@H](NC(=O)c3ccc(F)c(Cl)c3)CN12)NCc1ccccc1	none
COc1ccc2nc3c(nc2c1)C(=O)c1ccccc1-3	ST2 IL33 inh 32%
O=C1c2ccc(Br)cc2C(=O)N1CN1CCOCC1	none
COc1ccc(S(=O)(=O)Nc2c(C)n(C)n(-c3ccccc3)c2=O)cc1[N+](=O)[O-]	none
Cc1cc(C(=O)Nc2ccc(N3CCOCC3)cc2)ccc1[N+](=O)[O-]	none
COc1ccc(C(=O)NC2CC2)c(OC2CCN(CCc3ccccc3)CC2)c1	none
Cc1ccc(OCCN(C)C(=O)C2CCC(=O)N(Cc3ccccn3)C2)cc1 (stereo not drawn)	none
COc1ccccc1OCCCOc1ccc(/C=C2/C(=N)N3C=CSC3=NC2=O)cc1OC	ST2 IL33 inh 34.0%
COc1ccc(-c2ccc(/C=C3\C(=O)N(c4cccc(Cl)c4)N=C3C)o2)cc1[N+](=O)[O-]	ST2 IL33 inh 49.0%
NS(=O)(=O)c1ccc(CNC(=O)c2ccco2)cc1	none
CC(C)(C)CC(=O)Nc1ccc(Nc2ccccc2)cc1	ST2 IL33 inh 33%
COC(=O)CCCC(=O)N1CCCC(CNC(=O)c2cc(OC)cc(OC)c2)C1 (stereo not drawn)	none
O=C(COc1ccc(Br)cc1)Nc1ccc(F)cc1	ST2 IL33 inh 39%
COc1ccccc1/C=C/C1=NC(=C\c2ccc(C(C)C)cc2)/C(=O)O1	ST2 IL33 inh 45.0%
COc1cccc(N(C(C)=O)C2=C(NC3CCCCC3)C(=O)c3ccccc3C2=O)c1	ST2 IL33 inh 38%
O=C1C(=Cc2ccc3c(c2)OCO3)C(=O)c2ccccc21	none
COc1ccccc1N1CCN([C@@H]2[C@H](O)[C@H](CO)O[C@@H]2CNC(=O)c2cccc(F)c2)CC1	none
O=S(=O)(N=C(Nc1cccc(O)c1)c1ccccc1)c1ccc(Cl)cc1	none
O=C(NC(Nc1ccccc1F)C(Cl)(Cl)Cl)c1ccccc1 (stereo not drawn)	none
c1cnc(-c2noc([C@@H]3Cc4nc[nH]c4CN3CC3CCCCC3)n2)cn1	none
COc1ccc(-c2ccc(C(C)=O)cc2)cc1	none
O=[N+]([O-])c1cc(N=Cc2nc(-c3ccc(Cl)cc3)oc2O)ccc1Cl	none
CN(C)c1ccc(Nc2c([N+](=O)[O-])cc([N+](=O)[O-])c3cccnc23)cc1	ST2 IL33 inh 95.0%
Cc1c(CN(C)C(=O)c2cn(CC3COc4ccccc4O3)nn2)[nH]c2ccccc12 (stereo not drawn)	none
Cc1c(N=Cc2cc(Br)cc(Br)c2O)c(=O)n(-c2ccccc2)n1C	none
CC(O)c1cccc(-c2cc(NC3CCNCC3)nc3[nH]ccc23)n1 (stereo not drawn)	ST2 IL33 inh 46%
CC(C)Oc1cccc(C(=O)Nc2cc(-c3nc4ncccc4o3)ccc2Cl)c1	none
O=C(Nc1ccccc1C(=O)O)c1ccccc1	ST2 IL33 inh 33%
Cc1cccc(-c2cccc(NC(=O)C3CCCN3Cc3ccc(CO)o3)c2)c1 (stereo not drawn)	none
Cc1ccc(C)c(N2CCN(C(=O)c3cccn4c(=O)c5c6c(sc5nc34)CCCC6)CC2)c1	none
Cc1c(CC(Cl)(Cl)Cl)c2c(n1-c1ccc([N+](=O)[O-])cc1)CCCC2=O	ST2 IL33 inh 41%
CN1CCCC2(CC1)CCN(C(=O)CCNC(=O)c1ccc(F)cc1)CC2	none
CC1CCC(N2CCN(c3ccccc3)CC2)C1 (stereo not drawn)	none
CCN(C(=O)COc1ccc(Cl)cc1Cl)c1ccccc1	none
Cc1ccc(C(=O)Nc2ccccc2C(=O)O)cc1	none
Cc1cccc(OCC(O)CN2C(=O)c3ccccc3C2=O)c1 (stereo not drawn)	none
CC1(C)CC(=O)C2=C(C1)Nc1cc(C(=O)c3ccccc3)ccc1NC2c1cccs1 (stereo not drawn)	none
Cc1cc([N+](=O)[O-])nn1CCCC(=O)Nc1sc2c(c1C(=O)OC(C)C)CCCC2	none
CCOc1ccc(NS(=O)(=O)c2ccc(Cl)c(C)c2Cl)cc1	none
Cc1ccc(C)c(NC(=O)CN2C(=O)CC(c3ccccc3)=Nc3ccccc32)c1	none
